# Data reported in PubChem BioAssay (EPA / NIEHS).
# Results filed as inconclusive are left out. Calls of active or inactive are those of the source. Rule for the calls, unless noted: active = hit-call score of the fitted dose curve at least 0.9, where 1 is the maximum; inconclusive = response in the unintended direction; inactive = score below 0.9.
# Key:
# [1] = CCTE_Shafer_MEA_dev_AB: CCTE's Alamar Blue Assay for Cytotoxicity in the Neural Network Formation Assay, Shafer Lab (AID 2284083);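 note: twelve days of exposure from plating with re-dosing on DIV 5 and 9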
# Method in brief: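 Primary rat cortical neurons on PEI-coated 48-well MEA plates, 1.5 x 10^5 cells/well in laminin drop; compound exposure from day 0 of plating for twelve days, renewed at medium changes on DIV 5 and 9. Viability read as resazurin reduction by fluorescence, relative to DMSO.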
# [2] = CCTE_Mundy_HCI_hNP1_CellTiter: CCTE's Cell Titer-Glo 2 Assay in human neuroprogenitor cells for Viability, Mundy Lab (AID 2284241)
# Method in brief: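 Measures ATP content in human neural progenitors derived from WA09 embryonic cells. Read-out at 26.5 hours after dosing, with DMSO serving as the negative control and baseline.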
# [3] = IUF_NPC5_oligodendrocyte_differentiation_120hr: Leibniz Research Institute for Environmental Medicine (IUF) 120-hour Oligodendrocyte Differentiation Assay (NPC5) (AID 2284304);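 note: primary human fetal neural progenitor spheres plated to migrate and differentiate; share of O4-positive cells among Hoechst nuclei found by CNN image analysis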
# Method in brief: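 Primary human fetal (GW 16-19) neural progenitor spheres (0.3 mm) plated on poly-D-lysine/laminin in N2 differentiation medium, exposed from day 0 for 120 h with half-medium refresh at day 3; O4-positive cells as percent of Hoechst nuclei, CNN-identified, versus DMSO.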
# [4] = CCTE_Mundy_HCI_iCellGluta_NOG_NeuriteLength: CCTE's Neurite Outgrowth Assay in iCellGluta cells for Neurite Length, Mundy Lab (AID 2284318)
# Method in brief: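 Automated high-content imaging of betaIII-tubulin (Alexa Fluor-488) and Hoechst-stained cells gave neurite length, normalized to the DMSO baseline.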
# [5] = UKN5_HCS_SBAD2_cell_viability: Viability Assessment in the University of Konstanz (UKN) Leist Lab Neurite Outgrowth Assay in human iPSC-derived immature Dorsal Root Ganglia Neurons (UKN5) (AID 2284056; active = hit-call score of the fitted dose curve at least 0.9, where 1 is the maximum; inactive = score below 0.9)
# Method in brief: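 iPSC-derived immature peripheral neurons (SBAD2) seeded on Matrigel with CHIR99021, SU5402 and DAPT, dosed 1 h later for 24 h. Viability from Hoechst H-33342 and calcein-AM live staining, high-content imaging; bidirectional fit versus DMSO.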
# [6] = UKN5_HCS_SBAD2_neurite_outgrowth: University of Konstanz (UKN) Leist Lab Neurite Outgrowth Assay in human iPSC-derived immature Dorsal Root Ganglia Neurons (UKN5) (AID 2284070; active = hit-call score of the fitted dose curve at least 0.9, where 1 is the maximum; inactive = score below 0.9); settings: actives raise or lower the signal
# Method in brief: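 Human iPSC-derived immature DRG neurons (SBAD2) on Matrigel with CHIR99021 (1.5 uM), SU5402 (5 uM), DAPT (5 uM); compounds added 1 h post-seeding for 24 h. Calcein-AM neurite area imaged; bidirectional fit vs DMSO.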
# [7] = target: Cytochrome P450 2C19 (Homo sapiens) (UniProt P33261); test: NVS_ADME_hCYP2C19: NovaScreen (NVS) CYP450-related Enzyme Activity (ADME) Assay for human CYP2C19 (AID 2283113);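 note: potency for inhibition seen as loss of fluorescent signal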
# Method in brief: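 Cell-free assay of recombinant human CYP2C19 expressed in insect cells, with a fluorogenic substrate; fluorescence intensity read 1 hour after dosing. Loss of signal relative to acetonitrile negative control indicates inhibition. Primary screen at 10 uM in duplicate, then concentration series.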
# [8] = target: human Phosphoinositide 3-kinase alpha (PI3Ka), PIK3CA (gene 5290) (UniProt P42336); test: NVS_ENZ_hPI3Ka: NovaScreen (NVS) Enzymatic Assay for human Phosphoinositide 3-kinase alpha (PI3Ka) (AID 2283196)
# Method in brief: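 Recombinant human PI3Kα with fluorescent substrate, 1 h, product separated by electrophoretic mobility shift; 25 uM duplicate screen, hits (e.g., 30% inhibition) retested singly up to 50 uM; loss of signal vs DMSO.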
# DIO3 (gene 1735) = test: CCTE_GLTED_hDIO3: CCTE's human Deiodinase 3 (DIO3) Inhibition Assay, Great Lakes Toxicology and Ecology Division (GLTED) Lab (AID 2284055);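 note: potency is for inhibition seen as loss of released iodide signal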
# Method in brief: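 Cell-free assay with human DIO3 enzyme produced by adenovirus expression; enzyme incubated with test chemical for 3 hours. Liberated iodide then measured by Sandell-Kolthoff absorbance; loss of signal versus DMSO baseline indicates inhibition, run in triplicate.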
# [9] = target: Estrogen receptor (Homo sapiens) (UniProt P03372); test: OT_ER_ERaERa_1440: Odyssey Thera (OT) 24-hour HEK293T Protein-Complementation Assay for Estrogen Receptor-alpha/-alpha Homodimer (AID 2283349);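 note: hits raise fluorescence above DMSO for agonists and antagonists alike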
# Method in brief: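 Readout is the rise in mean fluorescence from reporter fragment complementation when ERα LBD (aa 310-547) units dimerize in HEK293T cells. Measured 24 h after dosing and analysed as increase over DMSO control.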
# [10] = target: Estrogen receptor (Homo sapiens) (UniProt P03372); test: OT_ER_ERaERa_0480: Odyssey Thera (OT) 8-hour HEK293T Protein-Complementation Assay for Estrogen Receptor-alpha/-alpha Homodimer (AID 2283351);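 note: rise in fluorescence from reassembled reporter fragments on ERα LBD homodimer in nucleus or whole cell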
# Method in brief: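 HEK293T cells stably expressing the human ERα ligand-binding domain (aa 310-547) as a homodimer PCA were dosed with compound for 8 h. Gain of fluorescence intensity versus DMSO vehicle was read by laser scanning cytometry.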
# [11] = target: Estrogen receptor (Homo sapiens) (UniProt P03372); test: OT_ERa_GFPERaERE_0480: Odyssey Thera (OT) 8-hour HeLa Transcription Induction Assay for Estrogen Receptor (AID 2283381; active = hit-call score of the fitted dose curve at least 0.9, where 1 is the maximum; inactive = score below 0.9)
# Method in brief: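 HeLa cells dosed with compound and imaged by fluorescence microscopy at 8 h; GFP induction from an ERE reporter quantified by high-content image analysis and fitted as gain of signal against DMSO baseline.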
# [12] = target: Estrogen receptor (Homo sapiens) (UniProt P03372); test: OT_ERa_GFPERaERE_0120: Odyssey Thera (OT) 2-hour HeLa Transcription Induction Assay for Estrogen Receptor (AID 2283382)
# Method in brief: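 HeLa cells were dosed with test chemical and read 2 hours later for GFP-ERα/ERE-linked fluorescent protein induction by fluorescence microscopy. Gain-of-signal was fitted relative to DMSO baseline, quantified by high content image analysis.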
# [13] = CEETOX_H295R_11DCORT_noMTC: CeeTox H295R High-throughput Steroidogenesis Assay for 11-Deoxycortisol (11DCORT), maximum tolerated concentration (MTC) filtered results only (AID 2283911; active = hit-call score of the fitted dose curve at least 0.9, where 1 is the maximum; inactive = score below 0.9); settings: actives raise or lower the signal
# Method in brief: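 HPLC-MS/MS read-out of 11-deoxycortisol after MTBE extraction of H295R medium. Cells: forskolin 10 uM pre-stimulation 48 h, chemical 48 h, 0.1% DMSO final. Bidirectional fit vs DMSO baseline; no MTC filtering.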
# [14] = CEETOX_H295R_OHPREG_noMTC: CeeTox H295R High-throughput Steroidogenesis Assay for OH-Pregnenolone (OHPREG), maximum tolerated concentration (MTC) filtered results only (AID 2283912; active = hit-call score of the fitted dose curve at least 0.9, where 1 is the maximum; inactive = score below 0.9); settings: actives raise or lower the signal
# Method in brief: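 H295R human adrenal cells, forskolin-prestimulated (10 uM, 48 h), then exposed to test chemical in 0.1% DMSO for 48 h. 17alpha-hydroxypregnenolone in medium measured by HPLC-MS/MS after MTBE extraction; bidirectional fit versus DMSO, concentrations not MTC-filtered.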
# [15] = CEETOX_H295R_OHPROG_noMTC: CeeTox H295R High-throughput Steroidogenesis Assay for OH-Progesterone (OHPROG), maximum tolerated concentration (MTC) filtered results only (AID 2283914; active = hit-call score of the fitted dose curve at least 0.9, where 1 is the maximum; inactive = score below 0.9); settings: actives raise or lower the signal
# Method in brief: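 H295R human adrenal cells prestimulated 48 h with 10 uM forskolin, then exposed 48 h to test chemical (0.1% DMSO final). Medium 17alpha-hydroxyprogesterone extracted with MTBE, quantified by HPLC-MS/MS; bidirectional fit versus DMSO, concentrations not MTC-filtered.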
# [16] = CEETOX_H295R_CORTISOL_noMTC: CeeTox H295R High-throughput Steroidogenesis Assay for Cortisol, maximum tolerated concentration (MTC) filtered results only (AID 2283916; active = hit-call score of the fitted dose curve at least 0.9, where 1 is the maximum; inactive = score below 0.9); settings: actives raise or lower the signal
# Method in brief: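 H295R adrenal cells were pre-stimulated 48 h with 10 uM forskolin, then exposed 48 h to test chemical in 0.1% DMSO. Medium cortisol was measured by MTBE extraction and HPLC-MS/MS; bidirectional fit versus DMSO, concentrations not MTC-filtered.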
# [17] = CEETOX_H295R_CORTIC_noMTC: CeeTox H295R High-throughput Steroidogenesis Assay for Corticosterone (CORTIC), maximum tolerated concentration (MTC) filtered results only (AID 2283917; active = hit-call score of the fitted dose curve at least 0.9, where 1 is the maximum; inactive = score below 0.9); settings: actives raise or lower the signal
# Method in brief: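 H295R, 10 uM forskolin prestim 48 h → test chem (0.1% DMSO final) 48 h → media MTBE extraction → HPLC-MS/MS corticosterone. Bidirectional fit vs DMSO baseline; no MTT-based MTC filtering.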
# [18] = CEETOX_H295R_DOC_noMTC: CeeTox H295R High-throughput Steroidogenesis Assay for DOC, maximum tolerated concentration (MTC) filtered results only (AID 2283918; active = hit-call score of the fitted dose curve at least 0.9, where 1 is the maximum; inactive = score below 0.9); settings: actives raise or lower the signal
# Method in brief: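 H295R cells prestimulated 48 h with 10 uM forskolin, then exposed 48 h to test chemical (0.1% DMSO final). Medium 11-deoxycorticosterone extracted with MTBE, quantified by HPLC-MS/MS; bidirectional fit versus DMSO, concentrations not MTC-filtered.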
# [19] = CEETOX_H295R_PROG_noMTC: CeeTox H295R High-throughput Steroidogenesis Assay for Progesterone (PROG), maximum tolerated concentration (MTC) filtered results only (AID 2283920; active = hit-call score of the fitted dose curve at least 0.9, where 1 is the maximum; inactive = score below 0.9); settings: actives raise or lower the signal
# Method in brief: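 H295R human adrenal cells were prestimulated 48 h with 10 uM forskolin, then exposed 48 h to test chemical (0.1% DMSO final). Progesterone in medium was quantified by HPLC-MS/MS; bidirectional fitting versus DMSO, concentrations not MTC-filtered.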
# Sequence of Estrogen receptor (Homo sapiens) (P03372 whole entry, looked up, the tested form may be a part): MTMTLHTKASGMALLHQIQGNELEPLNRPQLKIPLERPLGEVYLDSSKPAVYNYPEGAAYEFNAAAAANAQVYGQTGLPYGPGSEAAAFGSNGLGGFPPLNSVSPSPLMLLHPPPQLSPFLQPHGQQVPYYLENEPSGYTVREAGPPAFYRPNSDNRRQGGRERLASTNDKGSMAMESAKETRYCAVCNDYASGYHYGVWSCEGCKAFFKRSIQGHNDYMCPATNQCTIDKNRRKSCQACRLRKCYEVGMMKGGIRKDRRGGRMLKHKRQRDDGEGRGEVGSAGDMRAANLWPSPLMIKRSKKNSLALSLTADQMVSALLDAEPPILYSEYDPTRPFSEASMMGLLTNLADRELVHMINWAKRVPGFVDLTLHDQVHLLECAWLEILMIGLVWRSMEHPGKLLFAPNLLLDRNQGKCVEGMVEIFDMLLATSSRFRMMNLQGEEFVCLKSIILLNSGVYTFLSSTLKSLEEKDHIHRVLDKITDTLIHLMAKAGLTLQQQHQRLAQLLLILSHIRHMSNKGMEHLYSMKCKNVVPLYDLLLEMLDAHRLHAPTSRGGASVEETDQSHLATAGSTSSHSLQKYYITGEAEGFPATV
# Sequence of human Phosphoinositide 3-kinase alpha (PI3Ka), PIK3CA (gene 5290) (P42336 whole entry, looked up): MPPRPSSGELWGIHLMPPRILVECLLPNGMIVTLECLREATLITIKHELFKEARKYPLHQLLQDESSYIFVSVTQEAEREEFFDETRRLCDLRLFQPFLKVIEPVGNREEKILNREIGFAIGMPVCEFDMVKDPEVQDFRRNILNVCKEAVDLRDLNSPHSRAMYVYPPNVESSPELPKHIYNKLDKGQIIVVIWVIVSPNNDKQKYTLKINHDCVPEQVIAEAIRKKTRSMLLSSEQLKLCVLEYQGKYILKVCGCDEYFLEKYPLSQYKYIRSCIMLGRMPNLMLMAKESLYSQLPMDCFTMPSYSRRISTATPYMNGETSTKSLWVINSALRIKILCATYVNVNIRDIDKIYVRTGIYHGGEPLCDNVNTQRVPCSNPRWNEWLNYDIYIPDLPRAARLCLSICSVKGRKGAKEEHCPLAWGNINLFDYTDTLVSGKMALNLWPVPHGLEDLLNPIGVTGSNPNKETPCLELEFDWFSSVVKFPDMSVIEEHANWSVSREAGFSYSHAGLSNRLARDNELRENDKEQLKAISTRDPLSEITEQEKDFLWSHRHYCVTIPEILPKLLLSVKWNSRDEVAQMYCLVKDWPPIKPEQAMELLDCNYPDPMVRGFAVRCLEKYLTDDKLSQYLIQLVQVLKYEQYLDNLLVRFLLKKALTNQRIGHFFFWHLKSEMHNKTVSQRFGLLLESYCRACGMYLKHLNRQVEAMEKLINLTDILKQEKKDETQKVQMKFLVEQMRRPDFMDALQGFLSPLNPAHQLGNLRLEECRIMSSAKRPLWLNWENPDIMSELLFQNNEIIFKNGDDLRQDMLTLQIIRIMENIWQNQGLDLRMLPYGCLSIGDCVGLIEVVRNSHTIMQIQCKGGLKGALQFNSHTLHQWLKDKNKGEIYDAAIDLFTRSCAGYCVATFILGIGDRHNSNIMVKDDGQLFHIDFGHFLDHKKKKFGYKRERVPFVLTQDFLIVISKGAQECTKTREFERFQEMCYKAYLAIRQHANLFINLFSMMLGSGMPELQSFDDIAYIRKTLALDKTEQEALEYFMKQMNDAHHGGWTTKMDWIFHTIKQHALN
smiles,measurement,setting,value
CN(C)CCC(c1ccc(Cl)cc1)c1ccccn1 (stereo not given),outcome,[1],inactive
same,outcome,[2],inactive
same,outcome,[3],inactive
same,outcome,[4],inactive
CC1(C)S[C@@H]2[C@H](NC(=O)[C@H](N)c3ccccc3)C(=O)N2[C@H]1C(=O)O,outcome,[5],inactive
same,outcome,[6],inactive
CN(C)c1ccc(C(c2ccccc2)c2ccc(N(C)C)cc2)cc1,AC50,[7],0.356 µM (active)
CC(=O)CCc1ccccc1,outcome,[8],inactive
Oc1cccc2ccccc12,outcome,[5],inactive
same,outcome,[6],inactive
COC(=O)[C@]1(C)CCC[C@@]2(C)[C@H]1CC=C1C=C(C(C)C)CC[C@@H]12,AC50,DIO3 (gene 1735),36 µM (active)
O=C(O)c1ccccc1C(=O)O,outcome,[9],inactive
same,outcome,[10],inactive
same,outcome,[11],inactive
same,outcome,[12],inactive
same,outcome,[13],inactive
same,outcome,[14],inactive
same,outcome,[15],inactive
same,outcome,[16],inactive
same,outcome,[17],inactive
same,outcome,[18],inactive
same,outcome,[19],inactive
NC(N)=Nc1nc(CSCCC(N)=NS(N)(=O)=O)cs1,outcome,[1],inactive
same,outcome,[2],inactive
same,outcome,[3],inactive
same,outcome,[4],inactive
Sc1nc2ccccc2s1,AC50,[7],5 µM (active)
same,outcome,[13],inactive
same,outcome,[14],inactive
same,outcome,[15],inactive
same,outcome,[16],inactive
same,outcome,[17],inactive
same,outcome,[18],inactive
same,outcome,[19],inactive
same,AC50,DIO3 (gene 1735),61.3 µM (active)
CCOC(=O)c1ccccc1,outcome,[9],inactive
same,outcome,[10],inactive
same,outcome,[11],inactive
same,outcome,[12],inactive
CCCCCCCCCCCCCCCCCC[N+](C)(C)C,AC50,[8],3.68 µM (active)
